Data as given in PubChem BioAssay AID504842 (National Center for Advancing Translational Sciences (NCATS), 2011).
Hit rate of the full screen: of about 330,000 compounds, about 100 (0.03%) were called active. Roughly 1% stayed inconclusive and do not appear here. Calls come from the whole dose curve; as a rule, active = well fitted inhibition curve with a large enough effect; inconclusive = small, poorly fitted or top-dose-only effect; inactive = flat fitted curve, though single readings scatter. The full list was thinned out, with actives kept by preference.

Test system: Chaperonin Mm-Cpn (Methanococcus maripaludis)
Test: Inhibitors of TCP-1 ring complex (TRiC) of Methanococcus maripaludis (MmCpn): qHTS; note: nearly all actives have a fitted effect of over 80% in size;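 for Potency: enzyme at 25 nM with ATP substrate at 10 µM during the reaction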
Conditions: purified Mm-Cpn ATPase, ADP Transcreener TR-FRET; series mostly up to 76.9 µM
From the text: The eukaryotic chaperonin TRiC (for TCP-1 ring complex) is an essential and conserved chaperone required for the folding and activation of 10-15% of the proteins encoded by the human genome. […] The TRiC complex consist of two stacked 7-9 membered rings, each containing a central cavity. Substrates are folded within the cavity in an ATP-dependent manner. TRiC is a complex of eight different, essential proteins. As each of the genes encoding the eight subunits is essential for cell viability and no protocol has been developed to over-express this enzyme to high levels. That is why several groups studying the TRiC chaperonin have turned to the archaeal homolog of TRiC, Methanococcus maripaludis (Mm-CPN), and have used this enzyme as a model system for the study of the type II chaperonin family. Small molecule inhibitors of the Mm-CPN enzyme would be extremely useful to study the mechanism of chaperonin activity. Importantly, TRiC and Mm-CPN both require ATP hydrolysis for function. Furthermore, the ATP binding sites are highly conserved among these type II chaperonins. This provides us with an easy, well tested and straightforward assay to identify inhibitors of chaperonin activity. The Mm-CPN assay was developed in 1536-well plate format using the HTRF Transcreener ADP assay kit (Cisbio, Bedford, MA). This assay applied the time resolved fluorescence resonance energy transfer (TR-FRET) principle. ATP in the presence of Mm-CPN is converted to ADP + Pi. An antibody labeled with Eu3+-Cryptate specific and bound to ADP labeled with […] (d2) competes with the unlabeled ADP generated by Mm-CPN. The resulting TR-FRET signal is inversely proportional to the concentration of ADP in the sample. In this assay a reduction in TR-FRET signal is observed with ATP turnover. NIH Chemical Genomics Center [NCGC] NIH Molecular Libraries Probe Centers Network [MLPCN] MLPCN Grant: DA030554-01A1 Assay Submitter (PI): Judith Frydman, Stanford University
Purified Mm-CPN was supplied by the laboratory of Dr. Judith Frydman. Protein samples were stored at -80C as single use aliquots. Protein was thawed in ambient temperature water bath and placed on ice once thawed. Buffer was prepared fresh day of screen. The buffer composition below was used to prepare the working solution of the Mm-CPN protein and ATP substrate. The buffer is comprised of 30 mM TRIS pH 7.4, 100mM KCl, 5mM MgCl2, and 1mM DTT. A final concentration of 25nM Mm-CPN and 10uM ATP per well were used in the screen. Instructions according to the manufacturer were followed for the ADP Transcreener kit. Used 1536 well Greiner white, medium binding (MB), solid bottom plates. Plates were read on the PerkinElmer EnVision plate reader using Excitation = 320 nm and Emission = […], 665 nm. Protocol- 1.Dispense 1.5ul per well of working [Mm-CPN] = 50nM (or 75 ng / well) 2.Spin plate at 1000 rpm for 30 seconds 3.23nl of compound transferred per well 4.Incubate at 37degC for 10 minutes 5.Dispense 1.5ul per well of working [ATP] = 20uM 6.Incubate at 37degC for 30 minutes 7.Dispense 3ul per well of Anti-ADP Cryptate / ADP-d2 mix (prepared as instructed by Cisbio) 8.Incubate at ambient for 30 minutes 9.Read using EnVision
% is set by controls: 0 for no effect and ±100 for the full control effect; potency is the fitted concentration of half-maximal effect.

Potency, active:
CCOC(=O)Cc1csc(NC(=O)COc2ccc3c(C)cc(=O)oc3c2)n1 44.7 µM
COc1ccccc1-c1sc2ccccc2c1-c1ccc(C(C)=O)cc1 31.6 µM
CCc1ccc(Nc2n[n+](-c3ccccc3)c(-c3cccc(Cl)c3Cl)s2)cc1 56.2 µM

Potency, inactive:
COc1ccc2nc(NC3=NCN(CC4CCCO4)CN3)nc(C)c2c1 (centres undefined)
CCc1nn(CCCC(=O)Nc2ccc(C)cc2C)c(=O)c2cc3occc3n12
COC(=O)c1ccc(/C=C/c2c(-c3ccc(OC)cc3)sc3ccccc23)cc1
COc1ccc2sc(-c3ccccc3OC)c(-c3ccc(OCCN4CCCC4)cc3)c2c1
CCOc1ccc(NC(=O)CCCCCN2C(=O)[C@@H]3Cc4ccccc4CN3C2=O)cc1
O=S(=O)(c1cc(Cl)ccc1Cl)N1CCN(Cc2ccco2)CC1
O=C(CN1CCN(C2CCS(=O)(=O)C2)CC1)N1N=C(c2ccc(Cl)cc2)CC1c1ccco1 (centres undefined)
CCN(CC)CCN1C(=O)C(=O)/C(=C(/O)c2cnn(-c3ccccc3)c2C)C1c1cccs1 (centres undefined)
COC(=O)c1ccc(Nc2ncnc3sccc23)cc1
Cc1ccc(C)c(N(CC(=O)NCc2ccco2)C(=O)CCC(=O)Nc2ccccn2)c1
CCOc1ccccc1NC(=S)NC(=O)CCc1ccccc1
COC(=O)C1CCN(C(=O)NC2CC(=O)N(c3ccc4c(c3)OCCO4)C2)CC1 (centres undefined)
CC(NC(=O)COC(=O)c1ccc(Cl)cc1O)c1ccc(F)cc1 (centres undefined)
CC(=O)c1ccc(NC(=O)CCNS(=O)(=O)c2cc(Br)cnc2N)cc1
C=CCN1C(=O)c2ccc(C(=O)N3CCC(C(=O)OCC)CC3)cc2C1=O
COc1cc(C(c2c(NC(=O)c3ccco3)sc(C)c2C)N2CCOCC2)cc(OC)c1OC (centres undefined)
N#Cc1ccc(-c2nc3cc(C#N)c(C#N)cc3nc2-c2ccccc2)cc1C#N
COc1cc(Br)c(-c2sc(Nc3ccccc3)n[n+]2-c2ccccc2)cc1OC
NC(=O)CN1CCCC1c1ccc2c(c1)OCCO2 (centres undefined)
CC1(C)O[C@@H]2CC3C4C[C@H](F)C5=CC(=O)C=CC5(C)C4C(O)CC3(C)[C@]2(C(=O)CO)O1 (some centres undefined)
CC(=O)NS(=O)(=O)c1ccc(NC(=O)/C=C/c2ccccc2Cl)cc1
Cc1ccc(C(=O)OCC(=O)Nc2ccc(Cl)cn2)cc1S(=O)(=O)N1CCOCC1
CCCN1Cc2cccc(C(=O)Nc3ccc(S(=O)(=O)N4CCCCCC4)cc3)c2C1=O
CCN(CC(=O)Nc1cc(Cl)ccc1C)C(=O)CSCc1ccccc1
Cc1cccc(C(=O)Nc2ccc(Oc3cnccn3)cc2)c1
Cc1ccc(NC2=C(Cl)C(=O)OC2OC(=O)c2ccccc2C)cc1 (centres undefined)
Cc1ccc(C)c(NC(=O)C(c2ccccc2)N2CCN(CC(=O)NC3CC3)CC2)c1 (centres undefined)
CCn1c2ccccc2c2cc(NC(=O)Nc3ccc([N+](=O)[O-])cc3C)ccc21
OCCNc1nc2ccccc2n1-c1ncnc2sc3c(c12)CCC3
COc1ccccc1NC(=O)c1cc(N2C(=O)C3C4CCC(C4)C3C2=O)ccc1Cl (centres undefined)
CC(=O)c1nn(-c2cccc(C(F)(F)F)c2)c(=O)[nH]c1=O
CN(C)CCCNc1c2c(c(C#N)c3nc4ccccc4n13)CCC2
CCC1SC(CC)C(=O)N(CC(=O)NC2CCCCC2)C1=O (centres undefined)
CC(c1ccccc1)n1c(NCCCn2ccnc2)nc2c1c(=O)[nH]c(=O)n2C (centres undefined)
CCN(CC)S(=O)(=O)c1ccc(CNC(=O)CN2C(=O)NC3(CCc4ccccc43)C2=O)cc1 (centres undefined)
CCCCOP(=O)(c1ccc(N(C)C)cc1)C(O)c1cc(OC)ccc1OC (centres undefined)
c1ccc(-c2nnc3n2NC(c2ccc4c(c2)OCO4)S3)cc1 (centres undefined)
Cc1ccc2[nH]c(=O)c(CN(C)S(=O)(=O)c3cccc4nonc34)cc2c1
CCCNCc1cc(OCC)c(OCC(=O)Nc2ccccc2)cc1Br
Nc1ccc(Nc2cc(O)c3ncccc3c2)cc1
O=C(CCc1ccccc1)Nc1ccnn1C1CCN(Cc2ccc(OCCO)cc2)CC1
O=C1CC(=O)Nc2cc(S(=O)(=O)N3CCN(c4cccc(C(F)(F)F)c4)CC3)ccc2N1
Cc1cccc(C)c1NC(=O)C(Cl)C(=O)c1ccccc1 (centres undefined)
O=S(=O)(c1ccc(-c2ccccc2)cc1)N1CCCC1
CC(=O)Nc1ccc(Nc2ncnc3c2nnn3Cc2ccccc2Cl)cc1
O=C(CNCc1ccc(Cl)cc1)Nc1cccc(C(=O)O)c1
NC(=O)C1CCN(c2nc(-c3cccc(F)c3)cs2)CC1
Cn1c2c(c(=O)n(C)c1=O)C(c1cccc(F)c1)C(C#N)=C(N)O2 (centres undefined)
Cc1cccc(C(=O)O)c1[N+](=O)[O-]
CC1CCN(c2ccc(C(=O)NCc3ccc4c(c3)OCO4)cc2[N+](=O)[O-])CC1
NC(=O)c1cc(-c2cccnc2)nc2ccc(Br)cc12
O=C(Nc1cccnc1)c1noc2c1CCCCC2
Cc1cccc(N(C(=O)Cc2cccs2)C(C(=O)NC2CCCC2)c2ccsc2)c1 (centres undefined)
O=c1[nH]c(CSc2ccccc2)nc2c1oc1ccccc12
Nc1ccn(C2CC(O)C(CO)O2)c(=O)n1 (centres undefined)
CC(C)CNC(=O)/C=C/C(=O)O
CC(C)(C)c1ccc(S(=O)(=O)N2CCN(C(=O)c3ccc4c(c3)C(=O)N(Cc3ccncc3)C4=O)CC2)cc1
C=CS(=O)c1sc(Cl)c(N2CCOCC2)c1[N+](=O)[O-] (centres undefined)
C=CCC(NCCCO)c1cccc(OC)c1OC (centres undefined)
O=C(CCNC(=O)c1ccc([N+](=O)[O-])cc1)NC1CCCCC1
CC(=O)Nc1ccc(S(=O)(=O)N2CCN(S(=O)(=O)c3cccs3)CC2)cc1
Cc1ccc(S(=O)(=O)Nc2ccc3c(c2)C(=O)N([C@H](C)CO)C[C@@H](C)[C@@H](CN(C)C(=O)Nc2cccc4ccccc24)O3)cc1
Cc1nc(NC2=NC(C(=O)Nc3ccc(Cl)cc3)CC(=O)N2)nc2ccccc12 (centres undefined)
O=C(CSc1ncnc2c1cnn2CCc1ccccc1)Nc1ccc(F)cc1
CCOC(=O)C1=C(CC)OC(N)=C(C#N)C1c1ccc(F)cc1F (centres undefined)
CCOC(=O)NC(=O)C(=CNc1cccc(OC)c1)C(=O)NC(=O)OCC
CC(C)c1ccc(N2CCN(C(=O)c3ccccc3NC(=O)/C=C(\C(=O)O)c3ccccc3)CC2)cc1
NC(=O)N1CCCC1C(=O)Nc1ccc(Cl)c(Cl)c1 (centres undefined)
CN(CC(=O)NCCc1ccc(F)cc1)CC(=O)Nc1ccc(F)c(F)c1F
Cc1ccc2nc(-c3ccccn3)cc(C(=O)Nc3ccc4c(c3)OCO4)c2c1
CCOc1cc(/C=C(/C#N)c2ccc(Cl)cc2)cc(Cl)c1OCC(=O)O
Cc1cc(S(=O)(=O)NCC(C)C)ccc1OCC(=O)NC1CC1
CC(=O)c1cn(CCCCCCCCCCn2cc(C(C)=O)c(=O)[nH]c2=O)c(=O)[nH]c1=O
CC(C)c1nc2oc3c(N4CCN(C)CC4)ncnc3c2c2c1CCC2
Cc1ccc(CNC(=O)c2ccccc2CCc2ccccc2)cc1
CCN1C(=S)N[C@@H](c2cccc(C(F)(F)F)c2)C(C(=O)OC)=C1C
Cc1ccc(-n2c(C)cc(/C=C(\C#N)C(=O)NCC3CCCO3)c2C)cc1 (centres undefined)
COc1cc(C2C(C(=O)c3sc(C)nc3C)=C(O)C(=O)N2CCN(C)C)cc(OC)c1OC (centres undefined)
CCOC(=O)c1cc(-c2ccc(Cl)s2)nc2c1c(C)nn2C
O=S(=O)(NC1CCN(S(=O)(=O)c2ccc3c(c2)OCCO3)CC1)c1c(F)cccc1F
O=C(NCc1ccccc1CN1CCCC1)C1CCN(S(=O)(=O)c2ccc(Cl)cc2)CC1
CCC1CCCCN1C(=O)CSc1nc(C)cc(C)n1 (centres undefined)
O=C(CCC(=O)c1ccccc1)NCc1cccc(C(F)(F)F)c1
CC(C)CN(C(=O)c1ccc2c(c1)OCO2)C1CCS(=O)(=O)C1 (centres undefined)
CC(C)CCN1CCN(Cc2ccc(C(F)(F)F)cc2)CC1CCO (centres undefined)
Cn1c(=O)c2c(n(Cc3ccccc3)c1=O)NC(=O)C2CC(=O)N1CCc2ccccc2C1 (centres undefined)
CC(C)(C)c1cc2cccnc2n1Cc1cccc(F)c1
CC(=O)Nc1cccc(C(=O)OCN2C(=O)c3ccccc3C2=O)c1
COc1ccc(O)c(/C=N/N=C/c2cccc([N+](=O)[O-])c2)c1
O=C(CCNS(=O)(=O)c1ccccc1)NCCCc1ccccc1
Cc1ccccc1N1CCN(CCCN2C(=O)C3CCCCN3C2=O)CC1 (centres undefined)
O.O.O.O=S(=O)([O-])OC[C@H]1O[C@@H](O[C@]2(COS(=O)(=O)[O-])O[C@H](OS(=O)(=O)[O-])[C@@H](OS(=O)(=O)[O-])[C@@H]2OS(=O)(=O)[O-])[C@H](OS(=O)(=O)[O-])[C@@H](OS(=O)(=O)[O-])[C@@H]1OS(=O)(=O)[O-].[Al]
O=C(CSc1nnc(-c2ccncc2)o1)Nc1cccc(Cl)c1
O=C(O)C1CCN(C(=O)c2cc(F)cc3c2OCOC3)CC1
Cc1ccc(C)c(CSc2nc(-c3ccco3)nc3c2c(=O)n(C)c(=O)n3C)c1

activity, negative = inhibition, inactive:
Cc1cc2c(c(=O)n1Cc1ccccc1)C1O[C@](CCCCN3C(=O)c4ccccc4C3=O)(Cc3ccccc31)O2 -15.5% [at 15.4 µM]
